# According to ChEMBL document CHEMBL3988442, “University of Dundee, Small-Polar-MMV Screening Library” (2021):
# Biological target: T1, Methionyl-tRNA synthetase, putative (Leishmania donovani (strain BPK282A1)) (UniProt E9BF75)
# T1 sequence (whole entry): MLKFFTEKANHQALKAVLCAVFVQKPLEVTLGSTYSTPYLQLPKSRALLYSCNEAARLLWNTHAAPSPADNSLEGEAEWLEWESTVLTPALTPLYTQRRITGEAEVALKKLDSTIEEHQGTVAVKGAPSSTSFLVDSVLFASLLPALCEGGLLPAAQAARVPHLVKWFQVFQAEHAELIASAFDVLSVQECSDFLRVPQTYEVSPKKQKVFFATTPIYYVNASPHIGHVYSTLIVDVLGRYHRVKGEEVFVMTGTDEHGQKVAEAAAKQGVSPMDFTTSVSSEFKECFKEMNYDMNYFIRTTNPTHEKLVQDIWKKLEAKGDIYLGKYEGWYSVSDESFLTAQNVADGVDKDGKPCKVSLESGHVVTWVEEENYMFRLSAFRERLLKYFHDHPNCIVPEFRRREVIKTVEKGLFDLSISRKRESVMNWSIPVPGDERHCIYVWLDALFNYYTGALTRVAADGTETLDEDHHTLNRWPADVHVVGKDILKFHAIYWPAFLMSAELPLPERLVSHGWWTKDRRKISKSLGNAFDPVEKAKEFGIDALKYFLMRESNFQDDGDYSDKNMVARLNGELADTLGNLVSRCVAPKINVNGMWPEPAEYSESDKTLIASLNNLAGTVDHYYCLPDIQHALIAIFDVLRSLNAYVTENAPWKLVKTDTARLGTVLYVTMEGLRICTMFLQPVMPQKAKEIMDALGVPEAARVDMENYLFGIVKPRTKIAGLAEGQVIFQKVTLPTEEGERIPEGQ
# Experiment: Leishmania donovani Methionine tRNA synthetase (LdMetRS):v7. Dose response assay
# Assay type: functional
# Parameters: conc 80 nM, time 150 minutes
smiles,measurement,setting,value
NS(=O)(=O)c1cccnc1Nc1cc(O)ccn1,PXC50,MAX_EFFECT 7.407407407,< 4
Cc1cc(CNc2cc(Cl)cc(Cl)c2)no1,PXC50,MAX_EFFECT 7.456978967,< 2.7
CCn1c(NC(=O)Nc2ccccc2C)nc2ccccc21,PXC50,MAX_EFFECT 7.777777778,< 4
CN(CCO)c1nc(NCCO)c2cnn(C)c2n1,PXC50,MAX_EFFECT 9.248554913,< 4
CN(c1nc(NCCO)c2cnn(C)c2n1)C1CCS(=O)(=O)C1 (configuration not stated),PXC50,MAX_EFFECT 9.248554913,< 4
CN(C)c1nc(NCCO)c2cnn(C)c2n1,PXC50,MAX_EFFECT 10.24667932,< 4
c1ccc(-c2nc(N3CCOCC3)c3sccc3n2)cc1,PXC50,MAX_EFFECT 16.2962963,< 4
Clc1cc(Cl)cc(CNCc2ncc[nH]2)c1,PXC50,MAX_EFFECT 20.45889101,< 2.7
Cn1ncc2c(NCCO)nc(NCCS(=O)(=O)N3CCOCC3)nc21,PXC50,MAX_EFFECT 23.12138728,< 4
OCCCNc1ccnc(Nc2cccc(F)c2)n1,PXC50,MAX_EFFECT 28.51637765,< 4
COc1ccccc1NC(=O)NCC1CCCCC1,PXC50,MAX_EFFECT 34.20560748,< 4
Clc1cc(Cl)cc(CNCc2ccncc2)c1,PXC50,MAX_EFFECT 36.1376673,< 2.7
C[C@@H](CO)Nc1ccnc(Nc2ccc(F)c(F)c2)n1,PXC50,MAX_EFFECT 40.46242775,< 4
C[C@H](CO)Nc1ccnc(Nc2cccc(C(F)(F)F)c2)n1,PXC50,MAX_EFFECT 43.93063584,< 4
NS(=O)(=O)c1cccnc1Nc1ccc(F)c(F)c1,PXC50,MAX_EFFECT -0.759013283,< 4
CN(CCO)c1ccnc(Nc2ccc(F)c(F)c2)n1,PXC50,"BOTTOM 0.294483603, HILLSLOPE 0.87168646, MAX_EFFECT 90.28037383, TOP 97.37088088",5.27
Clc1cc(Cl)cc(NCc2ccccn2)c1,PXC50,"BOTTOM 0.466583915, HILLSLOPE 0.636268233, MAX_EFFECT 51.05162524, TOP 100.0",2.71
C[C@@H](CO)Nc1nc(Nc2ccc(F)c(F)c2)nc2c1cnn2C,PXC50,"BOTTOM 0.900407202, HILLSLOPE 1.012545194, MAX_EFFECT 78.11320755, TOP 96.15766895",4.67
Cn1ncc2c(NCCO)nc(Nc3cccc(Cl)c3)nc21,PXC50,"BOTTOM 2.482705833, HILLSLOPE 1.074607965, MAX_EFFECT 81.43133462, TOP 87.71460066",5.07
Cn1ncc2c(NCCO)nc(Nc3ccc(F)cc3)nc21,PXC50,"BOTTOM 3.895127381, HILLSLOPE 1.044427324, MAX_EFFECT 67.40740741, TOP 80.2965153",4.65
Cn1ncc2c(NC3CCC3)nc(Nc3ccc(F)c(F)c3)nc21,PXC50,"BOTTOM 4.327233824, HILLSLOPE 1.310483513, MAX_EFFECT 62.26415094, TOP 64.55009742",5.13
Clc1cc(Cl)cc(NCc2ccncc2)c1,PXC50,"BOTTOM -1.202484297, HILLSLOPE 0.574759938, MAX_EFFECT 66.34799235, TOP 100.0",3.3
Clc1cc(Cl)cc(NCc2ncc[nH]2)c1,PXC50,"BOTTOM -1.539697056, HILLSLOPE 1.029999783, MAX_EFFECT 60.61185468, TOP 100.0",2.93
Clc1cc(Cl)cc(NCc2c[nH]cn2)c1,PXC50,"BOTTOM -1.936831904, HILLSLOPE 1.590281355, MAX_EFFECT 96.5583174, TOP 100.0",3.41
CN(CCO)c1ccnc(Nc2cccc(C(F)(F)F)c2)n1,PXC50,"BOTTOM -8.924411722, HILLSLOPE 0.906080231, MAX_EFFECT 87.09055877, TOP 92.74987259",5.38
CCn1c(NC(=O)Nc2ccccc2OC)nc2ccccc21,PXC50,MAX_EFFECT 1.111111111,< 4
CN(CCO)c1ccnc(Cl)n1,PXC50,MAX_EFFECT 1.682242991,< 4
Cn1cc(C(=O)N2CCc3ccccc32)c2ccccc21,PXC50,MAX_EFFECT 1.851851852,< 4
NS(=O)(=O)c1cccn2c1nc1cccnc12,PXC50,MAX_EFFECT 1.851851852,< 4
COc1cccc(NC(=O)Nc2ccccc2OC)c1,PXC50,MAX_EFFECT 2.056074766,< 4
CN(C)CCNc1nc(NCCO)c2cnn(C)c2n1,PXC50,MAX_EFFECT 2.277039848,< 4
COc1ccccc1NC(=O)Nc1cccc(O)c1,PXC50,MAX_EFFECT 2.803738318,< 4
OCCNc1ccnc(Cl)n1,PXC50,MAX_EFFECT 3.551401869,< 4
COc1cc(NC(=O)c2cccc3cccnc23)c(OC)cc1Cl,PXC50,MAX_EFFECT 3.703703704,< 4
CN(CCO)c1nccc(Cl)n1,PXC50,MAX_EFFECT 5.046728972,< 4
COc1ccccc1NC(=O)Nc1cc(C(N)=O)ccc1OC,PXC50,MAX_EFFECT 5.420560748,< 4
Cn1ncc2c(NCCO)nc(N3CCOCC3)nc21,PXC50,MAX_EFFECT 5.69259962,< 4
COc1ccc(Nc2ncccc2S(N)(=O)=O)cc1C(F)(F)F,PXC50,MAX_EFFECT 5.780346821,< 4
N#Cc1c(N)nc(-c2ccccc2)nc1C(F)(F)F,PXC50,MAX_EFFECT 6.666666667,< 4
CN(CCO)c1nccc(Nc2ccc(F)c(F)c2)n1,PXC50,MAX_EFFECT 7.663551402,< 4
NS(=O)(=O)c1cccnc1Nc1cncnc1,PXC50,MAX_EFFECT 8.518518519,< 4
Cn1ncc2c(NCCO)nc(N3CCCCC3)nc21,PXC50,MAX_EFFECT 10.78998073,< 4
Cc1cc(Nc2ncccc2S(N)(=O)=O)cc(C(F)(F)F)c1,PXC50,MAX_EFFECT 10.97804391,< 4
FC(F)(F)CCNCc1cc(Cl)cc(Cl)c1,PXC50,MAX_EFFECT 11.28107075,< 2.7
Cn1ncc2c(NCCO)nc(NCCc3ccccc3)nc21,PXC50,MAX_EFFECT 11.85185185,< 4
Clc1cc(Cl)cc(CNC2COC2)c1,PXC50,MAX_EFFECT 15.10516252,< 2.7
Nc1nc(-c2ccccc2)cn1NC(=O)Nc1ccccc1F,PXC50,MAX_EFFECT 18.14814815,< 4
CC(NCc1cc(Cl)cc(Cl)c1)C1CCS(=O)(=O)CC1 (configuration not stated),PXC50,MAX_EFFECT 19.31166348,< 2.7
COc1cccc(NC(=O)N2CCOc3ccccc32)c1,PXC50,MAX_EFFECT 19.53578337,< 4
Cc1cnn(C)c1CNc1cc(Cl)cc(Cl)c1,PXC50,MAX_EFFECT 23.51816444,< 2.7
Cn1ncc2c(N3CCCCC3)nc(Nc3ccccc3)nc21,PXC50,MAX_EFFECT 27.40740741,< 4
Clc1cc(Cl)cc(NCc2ccc3[nH]ncc3c2)c1,PXC50,MAX_EFFECT 28.48948375,< 2.7
COc1cccc(NC(=O)N2CCCc3ccccc32)c1,PXC50,MAX_EFFECT 45.28301887,< 4
Clc1cc(Cl)cc(CNCc2ccccn2)c1,PXC50,MAX_EFFECT 45.69789675,< 2.7
CCc1cc2c(NCc3ccccn3)nc(C)nc2s1,PXC50,MAX_EFFECT 3.194103194,< 4
same,PXC50,MAX_EFFECT 6.030150754,< 4
C[C@H](CO)Nc1ccnc(Nc2cccc(F)c2)n1,PXC50,MAX_EFFECT 26.58959538,< 4
Cc1cc(C(F)(F)F)nc(CCNc2nc(C)nc3sccc23)n1,PXC50,MAX_EFFECT 8.838383838,< 4
same,PXC50,MAX_EFFECT 11.2244898,< 4
COc1ccccc1NC(=O)Nc1c[n+]([O-])ccc1OC,PXC50,MAX_EFFECT 3.018867925,< 4
CN1CCN(c2ccc3ccc(C(=O)N4CCCO4)cn23)CC1,PXC50,MAX_EFFECT 9.85915493,< 4
same,PXC50,MAX_EFFECT 16.48148148,< 4
